# According to PubChem BioAssay AID1851 (National Center for Advancing Translational Sciences (NCATS), 2009):
# Out of some 16,000 compounds screened, about 4,000 (25%) were called active. Another 26% or so got no clear call; they are omitted. These entries were drawn from the full list. Values without a mark were called inactive. Calls come from the whole dose curve; as a rule, active = well fitted curve in the direction sought with a large enough effect; inconclusive = small, poorly fitted or top-dose-only effect, or effect the other way; inactive = no such curve, though single readings can be large or run the other way.
# Target: Cytochrome P450 2C9 (Homo sapiens) (UniProt P11712)
# Sequence (P11712 whole entry, looked up): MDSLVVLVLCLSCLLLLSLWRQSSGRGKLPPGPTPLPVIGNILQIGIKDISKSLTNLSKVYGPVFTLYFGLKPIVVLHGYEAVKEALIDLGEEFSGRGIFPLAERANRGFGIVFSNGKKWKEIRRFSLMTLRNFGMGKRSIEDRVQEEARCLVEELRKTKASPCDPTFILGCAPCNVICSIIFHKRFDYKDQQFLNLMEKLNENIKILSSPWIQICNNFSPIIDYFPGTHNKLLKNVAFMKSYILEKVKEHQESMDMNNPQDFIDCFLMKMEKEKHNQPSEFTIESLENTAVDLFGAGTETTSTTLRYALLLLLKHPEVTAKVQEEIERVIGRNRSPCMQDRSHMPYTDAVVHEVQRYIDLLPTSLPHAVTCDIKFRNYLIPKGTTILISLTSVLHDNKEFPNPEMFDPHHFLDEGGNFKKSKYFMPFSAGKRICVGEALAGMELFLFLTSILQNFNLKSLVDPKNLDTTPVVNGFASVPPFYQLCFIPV
# Test: Cytochrome panel assay with activity outcomes
# Conditions: recombinant CYP, pro-luciferin dealkylation, luminescence, p450-cyp2c9; series mostly up to 57.1 µM; activity, negative = inhibition: at the top concentration
# % is set by controls: 0 for no effect and ±100 for the full control effect.
SMILES,"activity, negative = inhibition",AC50
COc1ccc(NS(=O)(=O)c2ccc(I)cc2)cc1N1CCN(C)CC1,-14%,
CCN(CC)C(=O)Cn1cnc([N+](=O)[O-])n1,-10.1%,
C[C@@]1(C(=O)O)NCCc2cc(O)c(O)cc21,-29%,
CC1(C)CC(=O)C/C(=N/NC(=O)CCCOc2ccc(Cl)cc2Cl)C1,17.7%,
C[C@@H]1[C@H]2CC[C@@H]3[C@@H]4CC=C5C[C@@H](N(C)C)CC[C@]5(C)[C@@H]4CC[C@@]32CN1C,11.3% [at 25.6 µM],
COc1ccc(CNc2ncnc3ccc(-c4cccc(NS(C)(=O)=O)c4)cc23)c(OC)c1,,0.501 µM (active)
Cc1cccc(-c2n[nH]c([N+](=O)[O-])n2)c1,,20 µM (active)
O=S(=O)(c1ccccc1)N1N=C(c2cccs2)CC1c1ccc(Br)cc1 (configuration not stated),,1.41 µM (active)
OCc1ccc(-c2nn(Cc3ccccc3)c3ccccc23)o1,,31.6 µM (active)
O=C(/C=C/c1ccc(Cl)cc1)Nc1ccc(N2CCCCC2)cc1,-9.43%,
Cn1c(SC2CCCCC2=O)nnc1-c1ccncc1 (configuration not stated),-27.1%,
O=C1C2=C(Nc3cc([N+](=O)[O-])ccc3N2)O[C@@H]1c1c[nH]c2ccc(COc3ccccc3)cc12,-16.4% [at 11.4 µM],
COc1ccc(-c2nc3cnc(Nc4cccc(OC)c4)nc3n(Cc3cccs3)c2=O)cc1,-0.306%,
O=C(c1ccco1)N1CCC2(CC1)CCN(c1ccc(-c3ccccc3)cc1)CC2,-3.43%,
CC(C)c1ccc(Cn2ccc3c4c(N)nc(NC5CC5)nc4ccc32)cc1,-0.13%,
COCC(=O)Oc1c(S(=O)(=O)c2ccc(C)cc2)c(C)nn1-c1ccccc1,,1.78 µM (active)
O=C(c1ccncc1)N1CCC[C@@]2(CCN(c3ccccc3)C2)C1,10.9%,
NC(N)=N[C@@H]1C(O)[C@H](N=C(N)N)[C@@H](O)C(O)[C@H]1O (some centres not stated),13.6% [at 11.4 µM],
Cc1cccc(CN2CCN(CC(=O)O)C2=O)c1,-24.3%,
Cc1ccccc1/C=C1\OC(=O)c2ccccc21,33.4%,
Cn1c(C[C@@H](O)c2nc3ccccc3n2C)nc2ccccc21,5.4% [at 11.4 µM],

SMILES,"activity, negative = inhibition",AC50
COc1cc2ccccc2cc1C(=O)Nc1ccc(S(=O)(=O)Nc2cc(C)on2)cc1,,12.6 µM (active)
CC(Sc1nc(NCc2ccccc2)nc(N(C)C)n1)C(=O)Nc1ccccc1 (configuration not stated),,0.562 µM (active)
CN1CCN(c2ncc3nc(-c4cn(C)c5ccccc45)c(=O)n(-c4ccccc4)c3n2)CC1,-8.3%,
CC(=O)Nc1cccc(C(=O)OC(C(=O)c2ccc(C)c(C)c2)c2ccccc2)c1 (configuration not stated),,3.98 µM (active)
CC(C)NC(=O)CC(=O)N/N=C/c1ccc(F)cc1,-8.73%,
COC(=O)N1CCC2(CC1)CN(C(c1ccccc1)c1ccccc1)C2,,10 µM (active)
CC1CC2=C(NC(=S)NC2c2ccc(F)cc2)/C(=C/c2ccc(F)cc2)C1 (configuration not stated),,8.91 µM (active)
CCCCCCCCCCCC1=C(O)C(=O)C=C(O)C1=O,1.23%,
CCn1nccc1C(=O)Nc1nc2ccccc2n1CCN1CCCCC1,-9.2%,
C[C@](O)(c1ccccc1)c1nccc2ccccc12,-17.3% [at 11.4 µM],
Cc1ccc(-n2c(O)cnc2Nc2nc(C)cc(C)n2)cc1,4.21%,
COc1cnc(-c2ccccn2)nc1Oc1ccc(Cl)c2ccccc12,,12.6 µM (active)
COC(=O)[C@H](C)[C@H]1C[C@]1(C)[C@H](NC(=O)OCc1ccccc1)c1ccccc1,,2 µM (active)
CCOC(=O)c1cnn(-c2cc(Oc3ccccc3)ncn2)c1N,-9.04%,
Cc1nnc(-c2cccc(Br)c2)c2cn(-c3ccc(Br)cc3)nc12,,2 µM (active)
CN(C)c1ccc(NC(=O)c2cccc(N3C(=O)C4C5C=CC(C5)C4C3=O)c2)cc1 (configuration not stated),-25.2%,
CCCN1C(=O)C2(/C(=C(\O)c3ccc4c(c3)OCCO4)C(=O)C(=O)N2CCCOC)c2ccccc21 (configuration not stated),-25%,
Cc1ccc(CS(=O)(=O)CCC(=O)NCCCN2CCCC2=O)cc1,-8.86%,
CC(=O)NCCNc1ncnc2ccc(-c3c(C)noc3C)cc12,27.1% [at 2.29 µM],
CCOC(=O)c1c(C)oc2c1cc(O)c1ccccc12,,1.12 µM (active)
Cc1cnn(-c2cc(N/N=C/c3ccccc3)ncn2)c1,,inactive

SMILES,"activity, negative = inhibition",AC50
Cc1cccc(NC(=O)C2(c3ccccc3)CC2(Cl)Cl)c1 (configuration not stated),,2 µM (active)
CN1[C@@H]2CC[C@H]1CC(OC(=O)c1c[nH]c3ccccc13)C2 (some centres not stated),-7.96%,
Cc1ccc(C)c(-c2cc(C(=O)Nc3nccs3)c3ccccc3n2)c1,,2.82 µM (active)
CCOC(=O)C1=C(C)C(c2ccccc2OC)NC(=S)N1 (configuration not stated),,15.8 µM (active)
CC(=O)C[C@H](c1ccc([N+](=O)[O-])cc1)c1c(O)c2ccccc2oc1=O,,0.631 µM (active)
O=[n+]1c2c(n([O-])c3cc(F)c(F)cc31)CCCC2,-17.5%,
CC(=O)Nc1ccc(S(=O)(=O)N2CCC(N(C)CCC(C)C)CC2)cc1,-20.5%,
CC1=C[N+](=O)c2ccccc2[N+]1=O,-5.42% [at 11.4 µM],
O=c1/c(=C\c2ccc(O)cc2)sc2n1C(c1ccccc1)C(c1ccccc1)=NN=2 (configuration not stated),,3.55 µM (active)
O=c1cc(-c2ccccc2)[nH]n1-c1ccc([N+](=O)[O-])cc1,,10 µM (active)
CC(=O)N1CCN(c2nc(C)nc3sc4c(c23)CCC(C)C4)CC1 (configuration not stated),,14.1 µM (active)
CCN(CCO)Cc1csc2cccc(Br)c12,22.6%,
O=c1c(-c2ccccc2)nc2cncnc2n1C1CC1,-16.8%,
O=C(O)[C@@H]1C[C@@H](C(=O)O)N1,-20.1%,
CS(=O)(=O)c1ccc(/C=N\NC(N)=S)cc1,-1.25% [at 11.4 µM],
CS(=O)(=O)Nc1cccc(-c2cncnc2-n2ccnc2)c1,10.1% [at 2.29 µM],
CCOc1c(OC(C)=O)ccc(/C=C2\N=C(SCC)SC2=O)c1[N+](=O)[O-],,5.62 µM (active)
COc1ccc(CNc2ccnc(-c3ccccc3OC)n2)c(OC)c1,14.7% [at 2.29 µM],
O=C(Oc1ccccc1)N1CCC2(CCCN(c3ccc(-c4ccccc4)cc3)C2)CC1,17.5%,
COCCNc1ncnc2ccc(-c3ccccc3CN(C)C)cc12,25.7% [at 2.29 µM],
